Bioassay records deposited in PubChem BioAssay by National Center for Advancing Translational Sciences (NCATS).
IL1B secr inh: qHTS for Inhibitors of Inflammasome Signaling: IL-1-beta AlphaLISA Primary Screen. THP-1 LPS/ATP IL-1B secretion, AlphaLISA, 16 h; stronger effect = lower value. 4.7% of 360,000 active. activity change, % at 57.5 µM; in the data active means activity change below about -50%; inconclusive means mostly about -30% to -49%
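THP-1 cells pretreated 1 hr with compounds (up to 57.5 uM final), then stimulated with LPS (250 ng/mL final) plus ATP (1.25 mM final); secreted IL-1B measured by AlphaLISA after 16 hr, decreased signal indicating inhibition.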
TDP1 inh: qHTS Assay for Inhibitors of Tyrosyl-DNA Phosphodiesterase (TDP1) | Tyrosyl-DNA phosphodiesterase 1 (Homo sapiens), Q9NUW8 | recombinant TDP1, AlphaScreen DNA substrate cleavage | Potency, µM (top dose mostly 130 µM), actives largely listed as inhibitors | 0.28% of 350,000 active; further: nearly all actives have a fitted effect of over 40% in size
Target sequence (Q9NUW8 whole entry, looked up): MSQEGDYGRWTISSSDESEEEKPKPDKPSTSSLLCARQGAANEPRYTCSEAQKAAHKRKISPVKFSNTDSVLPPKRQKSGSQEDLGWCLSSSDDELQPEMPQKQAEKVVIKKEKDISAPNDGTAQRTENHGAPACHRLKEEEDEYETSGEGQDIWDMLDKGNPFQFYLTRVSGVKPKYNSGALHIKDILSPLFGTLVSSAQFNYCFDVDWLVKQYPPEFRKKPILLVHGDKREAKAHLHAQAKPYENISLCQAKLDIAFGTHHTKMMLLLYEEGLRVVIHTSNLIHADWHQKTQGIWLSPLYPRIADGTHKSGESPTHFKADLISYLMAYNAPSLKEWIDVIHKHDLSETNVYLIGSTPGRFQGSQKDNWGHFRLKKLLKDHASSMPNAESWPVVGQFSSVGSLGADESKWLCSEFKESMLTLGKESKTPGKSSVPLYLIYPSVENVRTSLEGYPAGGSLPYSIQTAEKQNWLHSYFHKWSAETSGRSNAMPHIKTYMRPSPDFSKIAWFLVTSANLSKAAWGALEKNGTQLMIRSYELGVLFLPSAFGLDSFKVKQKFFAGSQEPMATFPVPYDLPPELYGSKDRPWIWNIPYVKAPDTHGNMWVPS
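Recombinant E. coli-expressed Tdp1 (1 nM) preincubated with compound 15 min at RT, then 5'-biotin/3'-phosphotyrosine-FITC DNA substrate (15 nM) added for 5 min. AlphaScreen beads (10 ug/ml) added, 10 min RT; tyrosine-FITC cleavage read as signal loss.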
HepG2 viability: qHTS for Inhibitors of TGF-b: Cytotox Counterscreen | HepG2 CAGA-GFP viability, ATP luminescence, 18 h | Potency, µM (doses to about 46.1 µM), actives largely listed as cytotoxic | 0.76% of 410,000 active
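CellTiter-Glo luminescence gave cytotoxicity after 18 hours at 37 degrees C. The cells were HepG2 CAGA-GFP in 1% FBS DMEM, stimulated with 500 pg/mL TGF-beta after compound addition. %Activity was normalised to no-cell wells (complete cell-killing) and DMSO (no toxicity), and curves were fitted and classified.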
TDP1 cell noCPT: qHTS for Inhibitors of human tyrosyl-DNA phosphodiesterase 1 (TDP1): qHTS in cells in absence of CPT. DT40 Tdp1-/- hTDP1 cells, no CPT, ATP luminescence, 48 h. Potency, µM (top dose mostly 46.2 µM), hits mostly inhibitors. 15% of 420,000 active; further: nearly all actives have a fitted effect of over 55% in size
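Readout: luminescence from CellTiter-Glo after 30 min in the dark at RT. Cells: DT40 Tdp1-/- with stable hTDP1, 400/well. Exposure: compounds alone, ≥48 hr, 37 °C.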
TDP1 cell CPT: qHTS for Inhibitors of human tyrosyl-DNA phosphodiesterase 1 (TDP1): qHTS in cells in presence of CPT | Potency, µM (highest dose often 46.2 µM), most hits filed as inhibitors | 12% of 420,000 active | chicken DT40 Tdp1-/-;hTDP1 cells + 20 nM CPT, ATP luminescence, 48 h; further: nearly all actives have a fitted effect of over 55% in size
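Chicken DT40 Tdp1-/- cells complemented with human TDP1, 400 cells/well, exposed to compounds plus 20 nM camptothecin for at least 48 h at 37 C; viability read as ATP content by CellTiter-Glo luminescence.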
TGFb inhibitor: qHTS for Inhibitors of TGF-b | 1.2% of 410,000 active | HepG2 CAGA-GFP TGF-b/SMAD3 reporter, GFP fluorescence, 18 h; TGF-beta stimulated, 500 pg/mL final | Potency, µM (highest dose often 46.1 µM), usual class: inhibitors; further: nearly all actives have a fitted effect of over 65% in size
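TGF-beta reporter screen: HEPG2 CAGA-GFP, 1% FBS, 500 pg/mL TGF-beta final, 18 h; per-cell GFP summed per well; curves fitted and categorized by class.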
A number is an active result; . = inactive; ? = inconclusive; / = no result shown; [ ] = another dose, or the depositor's remark. Hits are enriched below; roughly 19% of the tested compounds scored in any of these assays. Unless noted, the call rests on the fitted dose curve; in most records, active means well fitted curve in the direction sought with a large enough effect; inconclusive means small, poorly fitted or top-dose-only effect, or another doubt; inactive means no such curve, though single readings can be large; an effect the other way counts as inactive or inconclusive.

SMILES	IL1B secr inh	TDP1 inh	HepG2 viability	TDP1 cell noCPT	TDP1 cell CPT	TGFb inhibitor
CCOc1cc(C#N)c(NC(=O)c2cccc(S(=O)(=O)N3CCOCC3)c2)cc1OCC	/	.	.	?	.	.
COc1cccc(CNc2nnnn2C)c1	.	/	.	.	.	.
C=C(C)Cn1c(C)cc(C)c(S(=O)(=O)c2ccc(C)cc2)c1=O	.	.	.	?	?	.
CCCNC(=O)c1cc2c(c(-c3cccc(-c4ccc(F)cc4)c3)n1)[C@@H](CCO)N(S(=O)C(C)(C)C)C2 (some centres undefined)	.	/	.	?	?	16µM
C=CCn1cc(CN2CCC(C(=O)Nc3cccc(-c4cccc(F)c4)c3)CC2)c(C)n1	.	.	8.9µM	16µM	23µM	?
Cc1ccc(NC(=O)CSc2nc(-c3ccc(F)cc3)cc(C(F)(F)F)c2C#N)cc1	/	.	.	.	?	.
Nc1nonc1-n1nnc(C(=O)N/N=C/c2cccc(Cl)c2Cl)c1CN1CCCC1	.	.	.	15µM	8.2µM	.
Cc1nn2c(=O)cc(COC(=O)Cc3ccccc3)nc2s1	/	.	.	.	.	.
CNC(=O)c1ccccc1NC(=O)c1cccc(S(=O)(=O)N2CCCCC2)c1	.	.	.	.	.	.
O=C(NCCC1=CCCCC1)c1ccc2c(=O)n3c(nc2c1)CCCCC3	.	.	.	?	?	.
CCOc1ccccc1NC(=O)CN1C(=O)COc2ccc(S(=O)(=O)N3CCCCCC3)cc21	/	.	.	21µM	?	.
COc1ccccc1OCCNC(=O)c1ccc(S(=O)(=O)N(C)C)cc1	.	.	.	.	.	.
COc1ccc(CCNC(=O)C2CCN(Cc3nc(-c4ccc(OC)c(OC)c4)oc3C)CC2)cc1OC	/	.	.	?	.	.
Cn1c(=O)c2[nH]c(SCCN)nc2n(C)c1=S	.	/	.	.	.	.
COc1ccc(-c2c(C)c3ccc(O)c(CN4CCOCC4)c3oc2=O)cc1	/	.	.	23µM	16µM	.
O=C(/C=C/c1ccc2c(c1)OCO2)Nc1nc(-c2ccccc2)cs1	?	.	.	?	?	.
Cc1ccc(NS(=O)(=O)c2ccc(N3CCCC3=O)cc2)cc1C	/	.	/	/	/	/
NC(=O)/C=C/C(=O)Nc1ccc(Cl)cc1	-78	.	.	8.2µM	3.3µM	.
COc1ccc(C)cc1S(=O)(=O)N(C)CC(=O)NC1CCCCCC1	.	.	.	.	.	.
CC(C)c1ccc2oc(-c3cccc(NC(=O)c4ccc5c(c4)OCCO5)c3)nc2c1	/	/	.	16µM	?	.
CCOc1ccccc1Nc1nnc(SCC(=O)Nc2cccc(S(=O)(=O)NC3=NCCCCC3)c2)s1	.	.	.	18µM	23µM	.
Cc1ccc2oc(C(=O)N(C)Cc3ccon3)c(C)c2c1	.	.	.	.	.	.
CCCCNC(=O)C1(C)CCCCN1C(=O)c1cncc(Br)c1 (centres undefined)	.	/	.	.	.	.
O=C(CS(=O)(=O)c1ccc(F)cc1)N1CCN(c2ccccc2)CC1	.	/	.	.	.	.
COc1ccc(NC2=NC(=S)N(c3ccccc3C)C23CCCCC3)cc1	.	.	.	26µM	23µM	.
SMILES	IL1B secr inh	TDP1 inh	HepG2 viability	TDP1 cell noCPT	TDP1 cell CPT	TGFb inhibitor
COc1ccc(CNC(=O)C(=O)Nc2ccccc2OC)cc1	/	.[12.3 µM]	.	.	.	.
NC(=O)CSc1nnc(-c2cccc(S(=O)(=O)N3CCOCC3)c2)n1C1CCCCCC1	.	.	.	7.3µM	5.8µM	?
Cc1c(C(=O)NCCc2cccnc2)cnn1-c1ncc2c(n1)-c1ccccc1CC2	/	/	/	?	.[9.04 µM]	/
COc1cc(CNC(=O)c2cc(-c3cc(Cl)ccc3OC)n[nH]2)cc(OC)c1	.	/	.	?	?	.
CC1(C)Nc2cccc3cccc(c23)N1	.	/	.	16µM	?	.
COc1ccc(N(C(=O)C2CCCCC2)S(=O)(=O)c2cccc3cccnc23)cc1	-52	.	.	.	.	.
O=C(NCc1ccco1)c1ccc(Cn2c(SCc3ccccc3F)nc3cccnc32)cc1	/	.	.	23µM	?	13µM
O=C(NCC1(c2ccccc2)CCCC1)c1ccc(Br)o1	.	.	.	23µM	?	.
CN1C(=O)/C(=C2\SC(N3CCCCCC3)=NC2=O)c2ccccc21	.	.	.	?	?	.
C(=C\c1ccccc1)/CN1CCN(C(c2cccs2)c2nnnn2-c2ccc3c(c2)OCCO3)CC1 (centres undefined)	.	/	.	23µM	?	?
CCN1CCCC1CN(Cc1cc2ccc(C)cc2[nH]c1=O)C(=S)Nc1ccc(OC)cc1 (centres undefined)	-106.5	.	12.6µM	5.17µM	?	?
CCC1CCCCN1CCCNC(=O)c1c(O)nc2ccccn2c1=O (centres undefined)	.	.	.	.	.	.
COc1ccc(NC(=O)c2ccco2)cc1NC(=O)COc1cc(C)ccc1C(C)C	/	.	.	7.3µM	8.2µM	.
N=C1N(c2ccccc2)C(=S)C(=Nc2ccccc2)N1c1ccccc1	.	/	.	13µM	18µM	1.6µM
CCN(c1ccccc1)S(=O)(=O)c1cc(C(=O)OC2CCOC2=O)ccc1C (centres undefined)	.	.	.	.	.	.
Cc1ccc(NC(=O)COc2ncnc3ccccc23)cc1S(=O)(=O)N1CCOCC1	.	.	.	?	.	.
N#Cc1ccc(-c2csc(NNC(=O)c3ccc(Br)cc3)n2)cc1	.	.	.	5.8µM	5.17µM	?
CC(C)CC(=NNC(=O)c1ccncc1)c1cc(Cl)ccc1O	.	/	7.1µM	2.6µM	3.7µM	.
